Source: PubChem BioAssay (National Center for Advancing Translational Sciences (NCATS))
The entries come from a sample that favours hits as a whole.
LmPK inh = inhibitors of Leishmania mexicana pyruvate kinase; Q27686; purified LmPK, Kinase-Glo ATP luminescence, 1 h; Potency, µM (highest dose often 57.5 µM), without a hit: at the highest dose activity change, negative = inhibition, usual class: inhibitors; actives 0.37% (n = 290,000); AID 1721; also: potency is read from the fitted curve at half-maximal effect; % is scaled to controls: 0 for no effect and ±100 for the full control effect
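Pyruvate kinase activity monitored as ATP production (luciferase luminescence). Conditions: 0.1 nM enzyme, 0.5 mM PEP, 0.1 mM ADP, 1 h, RT; normalized against uninhibited and no-enzyme wells.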
FBPA Giardia inh = inhibitors of Giardia lamblia fructose-1,6-bisphosphate aldolase; actives 0.71% (n = 290,000); purified Giardia FBPA; Potency, µM (top dose mostly 59.6 µM), without a hit: at the highest dose activity, negative = inhibition, hits mostly inhibitors; A8B2U2; also: potency is read from the fitted curve at half-maximal effect; % is scaled to controls: 0 for no effect and ±100 for the full control effect; nearly all actives have a fitted effect of over 55% in size
Target sequence (A8B2U2 whole entry, looked up): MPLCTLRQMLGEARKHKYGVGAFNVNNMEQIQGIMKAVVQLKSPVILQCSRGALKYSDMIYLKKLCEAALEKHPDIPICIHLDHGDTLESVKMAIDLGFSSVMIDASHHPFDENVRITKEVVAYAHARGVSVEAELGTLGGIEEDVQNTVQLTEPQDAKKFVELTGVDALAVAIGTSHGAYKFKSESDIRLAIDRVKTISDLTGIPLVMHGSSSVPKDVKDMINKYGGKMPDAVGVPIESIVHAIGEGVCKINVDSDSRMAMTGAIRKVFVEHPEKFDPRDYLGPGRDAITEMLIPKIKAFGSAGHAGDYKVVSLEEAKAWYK
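40 nM FBPA preincubated 10 min at RT with compound (up to 57.5 uM final), then substrate plus GAPDH/TPI/NAD/arsenate coupling and diaphorase/resazurin added. Fluorescence read after 20 min at RT, 525/598 nm.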
Sm TGR inh = blocks Schistosoma mansoni thioredoxin glutathione reductase | Q962Y6 | purified TGR, DTNB reduction, TNB absorbance 405 nm | Potency, µM (series often up to 114 µM), without a hit: top-dose activity change, negative = inhibition, usual class: inhibitors | actives 3% (n = 360,000) | AID 485364; also: potency is read from the fitted curve at half-maximal effect; % is scaled to controls: 0 for no effect and ±100 for the full control effect; nearly all actives have a fitted effect of over 60% in size
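First, TGR (20 nM dispensed) and NADPH were mixed with compound. Second, a 15 min room-temperature incubation followed. Third, further NADPH and then DTNB were added to start the reaction. Finally, TNB absorbance was monitored kinetically.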
TbPYK inhibitor = blocks Trypanosoma brucei pyruvate kinase; TbPYK enzyme, Kinase-Glo Plus ATP luminescence, 45 min; Potency, µM (highest dose often 76.8 µM), for the others: top-dose activity, negative = inhibition, hits mostly inhibitors; actives 0.12% (n = 410,000); AID 624173; also: potency is read from the fitted curve at half-maximal effect; % is scaled to controls: 0 for no effect and ±100 for the full control effect; nearly all actives have a fitted effect of over 50% in size
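Readout: single end-point luminescence (Kinase-Glo Plus, 10 min). Reaction conditions were TbPYK/substrate plus 130 uM ADP, 45 min at RT, pH 7.2 TEA buffer. No-enzyme wells served as controls, and data were normalized before concentration-response fitting.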
Shiga toxin inh = blocks Shiga toxin action in Vero cells. Vero cells, Shiga toxin protein synthesis inhibition reporter. inhibition, % at 38.7 µM. actives 9.2% (n = 290,000). AID 2315; in the data active = inhibition mostly above about 28%, no sharp cut-off; inactive = mostly below about 43%; also: 0% is about no effect
Cycloheximide cs = counter-screen for Shiga toxin inhibitors: cycloheximide protein synthesis inhibition; actives 12% (n = 300,000); cell reporter, cycloheximide protein synthesis inhibition counterscreen; max response, %; in the data active = max response mostly above about 13%, no sharp cut-off; inactive = mostly below about 14%; also: read at 38.3 µM for the half of the compounds with a filed dose; 0% is about no effect
* = called active by the depositor; ? = inconclusive; nt = no result shown; + = active, no number; ! = a repeat was not active; [ ] = dose if it differs, or a comment. Unless noted, calls follow the shape of the dose curve; as a rule, active = well fitted curve in the direction sought with a large enough effect; inconclusive = small, poorly fitted or top-dose-only effect, or another doubt; inactive = no such curve, though single readings can be large; an effect the other way counts as inactive or inconclusive.

SMILES	LmPK inh	FBPA Giardia inh	Sm TGR inh	TbPYK inhibitor	Shiga toxin inh	Cycloheximide cs
CC(=O)Nc1cccc(NS(=O)(=O)c2c(C)noc2C)c1	nt	nt	nt	6%	nt	nt
CCOc1ccc(/C(O)=C2/C(=O)C(=O)N(c3ncccn3)C2c2ccc(Cl)cc2)cc1 (configuration not stated)	7%	14%	4%	-2%	26	9
CC1(C(=O)NS(=O)(=O)C2CC2)CCCN(C(=O)c2ccco2)C1 (configuration not stated)	nt	nt	nt	3%	nt	nt
CCOC(=O)C(NS(=O)(=O)c1ccccc1)(C(F)(F)F)P(=O)(OCC(C)C)OCC(C)C (configuration not stated)	9%	-1%	18µM*	-7%	-4	-1
O=C(c1cccc(Cl)c1)N1c2ncnn2C2(CCCCC2)[C@@H]2CCCC[C@@H]21	nt	nt	1%	0%	nt	nt
CC(/C=C/c1ccc2c(c1)OCO2)=N\NC(=O)c1cccc([N+](=O)[O-])c1	-1%	17%	-10%	-3%	35	20*
Cc1[nH]c2ccccc2c1C(=O)/C=C/c1ccccc1Cl	0%	-9%	-1%	-5%	81*	40*
COC(=O)c1ccc(Cl)cc1NC(=O)N1CC=C(c2c[nH]c3ccccc23)CC1	nt	nt	-22%	4%[15.4 µM]	nt	nt
COc1ccc(Cl)cc1C(=O)Nn1cnc2ccccc2c1=O	-1%	2%	7%	-8%	-6	-2
O=C(C1=C(O)C(=O)N(CCN2CCOCC2)C1c1cccc(F)c1)c1cc2ccccc2o1 (configuration not stated)	9%	nt	45µM*	0%	10	2
CCCCOc1ccc(C2(C)CC(=O)NC2=O)cc1 (configuration not stated)	-1%	4%	4%	-10%	78	22*
Cc1noc(C)c1-c1cc(NCc2cccs2)ncn1	nt	6%	nt	nt	nt	nt
C=CCn1cnc2c(nnn2-c2ccc(C)c(C)c2)c1=O	1%[11.5 µM]	2%	20%	-2%	88*	40*
CN(C)c1ccc(/C=C2\CCCCC2=O)cc1	-16%	-3%	-1%	-5%	28	14*
O=C(/C=C/c1ccc(-c2ccc(F)cc2)o1)N1CCCC1	0%	3%	35µM*	-3%	64*	39*
CCN1CCOC(=O)C1CC(=O)Nc1ccccc1C(F)(F)F (configuration not stated)	nt	nt	10µM*	0%	nt	nt
CS(=O)(=O)c1ccc2nc(NC(=O)C3CC(=O)N(c4ccc(F)cc4)C3)sc2c1 (configuration not stated)	5%	8%	12%	-10%	-4	-2
Cc1ccc(OC2C(O)COC2/C=C/C#Cc2ccc(C(C)(C)C)cc2)cc1 (configuration not stated)	nt	0%[12.9 µM]	nt	nt	nt	nt
O=C(COc1cccc(NC(=O)c2ccco2)c1)c1ccc(F)cc1	2%	2%	-2%	-3%	25*	15*
O=C(NCCc1ccncc1)Nc1ccc(Cl)cc1	4%	0%	-15%	-10%	18	1
O=C(Nc1ccc(O)c2c(=O)cc(-c3ccccc3Cl)oc12)c1ccc(F)cc1	7%	2%	-11%	-2%	100*!	88*!
Cc1ccc(-c2nc3ccccc3o2)cc1NC(=S)NC(=O)/C=C/c1ccco1	-3%	-1%	?	-7%	-6	14
O=C(N/N=C\c1ccc(F)cc1)c1csnn1	-27%	-1%	1%	-6%	106*	44*
COc1ccc2c(c1)-c1nc(NC(=O)c3ccc(OC)c(Br)c3)sc1CC2	nt	nt	4%	-1%	nt	nt
Cc1ccc(NC(=O)C2COc3ccccc3O2)c(C)c1 (configuration not stated)	1%	12%	-11%	-4%	nt	23*
SMILES	LmPK inh	FBPA Giardia inh	Sm TGR inh	TbPYK inhibitor	Shiga toxin inh	Cycloheximide cs
Cc1cc(C)c(NC(=S)N(C)C)cc1C	4%	-3%	-11%	-1%	36	-4
COc1ccc(NC(=O)Cn2c(=O)n(-c3ccccc3)c(=O)c3c4c(sc32)CCCC4)cc1	nt	nt	6%	5%	nt	nt
COc1cccc(C2=NO[C@@H]3C(=O)N(c4ccc5c(c4)OCCO5)C(=O)[C@H]23)c1OC	1%	?	40µM*	1%	109*	66*
COCC1CCN(Cc2nc(COc3ccccc3)no2)C1 (configuration not stated)	-2%	-3%	-22%	1%	31*	15*
O=C(Nc1ccc2c(c1)OCO2)C1CC(c2ccccc2O)=NO1 (configuration not stated)	0%	6%	10%	0%	103	+
CC(C)(C)C(=O)COC(=O)c1cccc(NC(=O)c2ccco2)c1	2%	0%	15%	0%	27	27*
CN(C)c1ccc(C2C=C(c3ccc(Cl)cc3OC(F)F)Nc3ncnn32)cc1 (configuration not stated)	4%	-26%	22µM*	4%	-2	-5
Oc1cccc(/C=N/NP(=S)(c2ccccc2)c2ccccc2)c1	5%	3%	5%	6%	5	14*
Cc1cccc(C)c1NC(=S)Nc1ccc(Cl)c(Cl)c1	5%	-13%	0%	30%	16	2
Clc1cccc(Cl)c1C1=NOC(c2nnc(-c3ccccc3)o2)C1 (configuration not stated)	1%	0%	1%	2%	108*	50*
CN(C)C(=O)c1cc(C(=O)c2ccc(F)cc2Cl)c[nH]1	-2%	11%	2%	6%	73*	50*
O=C(Oc1ccc2c(c1)OCO2)c1cccs1	-21%	2%	8%	-12%	40*	27*
Cc1ccc(NC(=O)Cn2c(CCC(=O)O)ccc2-c2cccs2)cc1Cl	1%	23%	25µM*	-18%	7	8
CCc1ccc(NC(=O)CSc2nc3c(c(=O)[nH]2)CN(Cc2ccc(C)cc2)CC3)cc1	nt	nt	5%	2%	nt	nt
COc1cccc(C(=O)Nc2nc3c(s2)CN(C)CC3)c1	1%	nt	5%	0%	176*	21
C[N+]1(C)CCC(OC(=O)CC(O)(c2ccccc2)C2CCCC2)C1 (configuration not stated)	nt	nt	nt	-9%	nt	nt
CCOc1ccc(Br)cc1C(=O)N/N=C/c1cccc(C)n1	1%	5%	-14%	-1%	24	1
CCC(=O)N1c2ccccc2CC1C(=O)NCc1cc(Br)ccc1OC (configuration not stated)	nt	nt	6%	-1%	nt	nt
CCOc1ccc(OCCCC(=O)ON=C(N)c2ccccc2Cl)cc1	nt	nt	-3%	0%	nt	nt
CCOC(=O)c1csc(NC(=O)c2cc3ccccc3o2)n1	-2%	-7%	19%	-10%	75*	55*
O=S1(=O)CC(N2CCCC2)CN1Cc1ccccc1 (configuration not stated)	nt	nt	nt	5%	nt	nt
